# Measurements from ChEMBL document CHEMBL1201862, “PubChem BioAssay data set” (2004).
# Screen size: about 400,000 compounds; about 2,100 (0.53%) were called active. About 14% were inconclusive and are not listed. No rule for the calls is given here. This excerpt belongs to a sample that is enriched for actives.
# Target: Ataxin-2 (Homo sapiens) (UniProt Q99700)
# Test: qHTS for Inhibitors of ATXN expression.
# Assay type: functional
# Ataxin-2 (Homo sapiens), sequence (Q99700 whole entry): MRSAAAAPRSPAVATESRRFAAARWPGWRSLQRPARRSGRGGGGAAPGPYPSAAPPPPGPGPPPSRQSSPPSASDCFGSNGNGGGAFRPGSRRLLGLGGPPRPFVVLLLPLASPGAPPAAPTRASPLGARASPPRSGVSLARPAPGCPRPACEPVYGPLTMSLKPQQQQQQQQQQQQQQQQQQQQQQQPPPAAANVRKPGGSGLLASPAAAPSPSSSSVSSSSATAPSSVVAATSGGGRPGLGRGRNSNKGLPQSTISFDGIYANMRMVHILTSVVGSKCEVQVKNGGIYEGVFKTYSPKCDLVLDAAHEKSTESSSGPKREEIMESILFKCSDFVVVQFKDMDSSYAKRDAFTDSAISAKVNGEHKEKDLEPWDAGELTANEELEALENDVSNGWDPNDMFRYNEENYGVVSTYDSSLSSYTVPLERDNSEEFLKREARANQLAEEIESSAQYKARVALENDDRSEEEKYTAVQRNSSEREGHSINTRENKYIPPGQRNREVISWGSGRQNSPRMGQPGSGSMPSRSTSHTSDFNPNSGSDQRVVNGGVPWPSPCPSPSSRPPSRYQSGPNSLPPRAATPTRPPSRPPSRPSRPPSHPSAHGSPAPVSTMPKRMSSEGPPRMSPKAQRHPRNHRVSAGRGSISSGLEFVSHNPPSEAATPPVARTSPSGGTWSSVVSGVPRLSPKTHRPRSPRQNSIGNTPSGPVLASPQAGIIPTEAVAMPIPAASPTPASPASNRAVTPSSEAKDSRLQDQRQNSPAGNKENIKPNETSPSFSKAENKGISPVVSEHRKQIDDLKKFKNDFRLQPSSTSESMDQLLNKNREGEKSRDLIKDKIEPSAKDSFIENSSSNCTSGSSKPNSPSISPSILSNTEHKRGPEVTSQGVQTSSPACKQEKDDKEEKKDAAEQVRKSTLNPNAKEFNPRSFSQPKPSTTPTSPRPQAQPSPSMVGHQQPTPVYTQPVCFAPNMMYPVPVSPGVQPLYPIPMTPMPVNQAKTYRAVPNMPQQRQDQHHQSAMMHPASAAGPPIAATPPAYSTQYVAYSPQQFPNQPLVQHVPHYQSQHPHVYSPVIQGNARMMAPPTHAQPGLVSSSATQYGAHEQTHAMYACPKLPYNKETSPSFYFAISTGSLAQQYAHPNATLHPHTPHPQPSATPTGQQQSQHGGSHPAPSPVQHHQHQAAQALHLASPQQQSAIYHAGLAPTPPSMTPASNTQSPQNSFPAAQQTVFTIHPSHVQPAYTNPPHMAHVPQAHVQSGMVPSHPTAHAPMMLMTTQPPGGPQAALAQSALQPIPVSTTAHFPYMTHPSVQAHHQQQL
row,Compound,Potency
1,Cc1ccc(C(=O)c2c(C)oc3c2C(=O)C(=O)c2ccccc2-3)cc1,39.8 µM (active)
2,O/C(=C\c1nc2ccccc2nc1O)c1cccs1,inactive
3,O=C(Oc1ccc2ccc(=O)oc2c1)c1cccs1,inactive
4,Fc1ccc(-c2cc(C(F)(F)C(F)F)n[nH]2)cc1,inactive
5,COc1cc(Nc2ccccn2)cc(C(=O)Nc2cccc(C(F)(F)F)c2)c1,28.2 µM (active)
6,CCc1cc(CNC(=O)CC2C(=O)NCCN2Cc2ccc(-c3ccccc3)cc2)on1 (centres undefined),35.5 µM (active)
7,C[C@H](NC(=O)c1[nH]cnc1C(=O)N[C@@H](Cc1ccccc1)C(=O)OC(C)(C)C)C(=O)OC(C)(C)C,39.8 µM (active)
8,CC1=CN2C(=N)/C(=C/c3ccc([N+](=O)[O-])o3)C(=O)N=C2S1,28.2 µM (active)
9,Cc1ccc(CN2C(=O)CC(c3ccc(Cl)cc3)c3c(C)nn(-c4nc(C)cc(C)n4)c32)cc1 (centres undefined),39.8 µM (active)
10,Cn1c(=O)c(=O)n(C)c2cc(S(=O)(=O)CCC(=O)NCc3ccccc3)ccc21,inactive
11,Cn1c(-c2c(N)n(CCc3ccccc3)c3nc4ccccc4nc23)nc2ccccc21,inactive
12,COc1ccc([N+](=O)[O-])cc1NC(=O)C(C)OC(=O)CN1C(=O)C2CC=CCC2C1=O (centres undefined),inactive
13,O=C(CSc1c2c(nc3ccc(Cl)cc13)CCCC2)NCCCN1CCOCC1,35.5 µM (active)
14,CCOc1ccc(CCNC(=O)c2cccc(NC3=NC4CS(=O)(=O)CC4S3)c2)cc1 (centres undefined),inactive
15,O=C(CN1C(=O)/C(=C\c2ccccc2Cl)Oc2ccccc21)NCc1cccnc1,inactive
16,Cc1ccc2[nH]c(/C(C#N)=C/c3ccc(-c4ccccc4C(=O)O)o3)nc2c1,inactive
17,CCCSc1nnc(NC(=O)c2sc3nc(-c4cccs4)ccc3c2N)s1,inactive
18,O=C(Nc1cccc(-c2nc3ncccc3o2)c1)c1sc2ccccc2c1Cl,17.8 µM (active)
19,Cc1nn(CSc2c(F)c(F)c(F)c(F)c2F)c(C)c1[N+](=O)[O-],inactive
20,COc1ccc(CCC(=O)OCC(=O)Nc2c(C)n(C)n(-c3ccccc3)c2=O)cc1,inactive
21,Cc1cc(C)c2c(N)c(C(=O)NN3CC(=O)N(c4cccc(Cl)c4)CC3=O)sc2n1,inactive
22,CN1CCN(S(=O)(=O)c2cc([N+](=O)[O-])ccc2N/N=C/c2ccc(Cl)cc2)CC1,inactive
23,COCCCN=C(S)Nc1ccc2nc(N3CCOCC3)cc(C)c2c1,inactive
24,NC(c1csc(NC(=O)Nc2cccc(C(F)(F)F)c2)n1)C1CCCCC1 (centres undefined),28.2 µM (active)
25,Cc1cccc(C)c1N=C(S)NCCc1ccc(O)c(O)c1,inactive
26,Cc1ccn2c(Nc3ccccc3C)c(-c3ccc(N4CCOCC4)cc3)nc2c1,35.5 µM (active)

row,Compound,Potency
1,CCOCCCn1/c(=N/C(C)=O)c(C#N)cc2c(=O)n3ccccc3nc21,inactive
2,O=C(NOC(=O)c1c(F)cccc1Cl)c1ccc(Cl)c(Cl)c1,inactive
3,COc1ccc(C(=O)COc2ccccc2C#N)cc1,inactive
4,O=C(NCc1ccccn1)C(=O)C1C(=O)Nc2ccccc21 (centres undefined),inactive
5,O=C(CN1CCN(Cc2ccc(F)cc2)CC1)Nc1nc2ccccc2s1,inactive
6,CCOc1ccc(-c2cnc3cccnn23)cc1,inactive
7,CCOc1ccc(N(C)S(=O)(=O)c2ccc3ncc(C(=O)NCC(OC)OC)c(O)c3c2)cc1,inactive
8,C/C(CC(=O)NCc1ccco1)=N\NC(=O)Cc1ccc(-c2ccccc2)cc1,inactive
9,O=C(Cn1c(C(F)(F)F)nc2ccccc21)Nc1ccccc1C(=O)O,inactive
10,CCCCC[C@@H](C)N1C[C@H](COCc2ccccc2)Oc2cc(N3CCC[C@@H]3CO)ccc2S1(=O)=O,39.8 µM (active)
11,Cc1sc(N)c(C(=O)c2ccccc2)c1C,inactive
12,NC(=S)NN=Cc1nccc2c(N)cccc12,8.91 µM (active)
13,COc1cc(OC)cc(C(=O)NNC(=S)NC(=O)c2cccnc2)c1,inactive
14,COCOCCn1cc(CN2CCS(=O)(=O)N(Cc3ccc(-c4ccc(Cl)c(Cl)c4)cc3)C(C(C)C)C2=O)nn1 (centres undefined),28.2 µM (active)
15,COc1ccc(CCN(C(=O)/C=C/C(=O)O)C2CC(=O)N(c3ccccc3)C2=O)cc1 (centres undefined),inactive
16,CCCCc1c(-c2cccc(F)c2)ncn1CCc1ccccc1OC,39.8 µM (active)
17,Cc1cc(/N=C/C=C2\N(C)c3ccccc3C2(C)C)n(CCC#N)n1,31.6 µM (active)
18,C[C@]12c3[nH]c4ccc(Cl)cc4c3CCN1C(=O)[C@@H](CC(=O)NCc1cccc(C(F)(F)F)c1)C[C@@H]2C(=O)N1CCOCC1,20 µM (active)
19,Cc1ccc(C(=O)O)cc1-c1ccc(/C=C2\SC(=O)N(CC(=O)Nc3ccccc3)C2=O)o1,inactive
20,NNC(=O)c1oc2ccccc2c1-n1cccc1,inactive
21,CCN(CC)c1cc(C)c2cc(NC(=O)c3ccc(Br)o3)ccc2n1,35.5 µM (active)
22,C/C(=N/NC(=O)c1ccncc1)c1cc2ccc(O)cc2oc1=O,inactive
23,COc1ccc(C2=NN(c3ccccc3)C(c3cccs3)C2)cc1 (centres undefined),inactive
24,CC1CCCCC1NC(=O)c1cc2c(=O)n3ccccc3nc2n1C (centres undefined),inactive
25,CC(=O)c1sc2nc(-c3ccc(C)cc3)c3c(c2c1N)CCCC3,inactive
26,CS(=O)(=O)c1ncc(Cl)c(C(=O)Nc2ccc(N3CCOCC3)cc2)n1,25.1 µM (active)

row,Compound,Potency
1,CCN(CC)CCNC(=O)c1ccc(NC(=O)c2cn(-c3ccccc3)nc2-c2cccs2)cc1,39.8 µM (active)
2,CC(c1ccccc1)N(C)C(=O)CN1CCN(S(=O)(=O)c2ccc3c(c2)OCCCO3)CC1 (centres undefined),inactive
3,COc1ccc(Cc2nnc(NC(=O)C3CC(=O)N(c4ccc(OC)cc4)C3)s2)cc1 (centres undefined),inactive
4,O=C1Nc2c(Br)cc(Br)c3cccc1c23,inactive
5,COc1cc2c(cc1OC)CN(Cc1cc(=O)oc3c(C)c(C)ccc13)CC2,inactive
6,CCN(CC)C(=O)c1cccc(-c2csc(C(O)c3ccccc3)n2)c1 (centres undefined),35.5 µM (active)
7,CCOc1ccc(-c2c(=O)n(OCc3nc4ccccc4[nH]3)c3ccccc3[n+]2[O-])cc1,inactive
8,Cc1ccc(CN2CCSCC2)cc1,inactive
9,NC(=O)c1cccc2cc3ccccc3cc12,inactive
10,COc1ccc(NC(=O)CSc2nc(C)cs2)c(OC)c1,inactive
11,Cc1sc2ncn(CC(=O)NCC3COc4ccccc4O3)c(=O)c2c1S(=O)(=O)N1CCCCC1 (centres undefined),inactive
12,CCOC(=O)c1cnc2nc(N3CCOCC3)nn2c1N,inactive
13,CC(C)Cc1ccc(C(C)CC2=CCC(CN(C)C)C2=O)cc1 (centres undefined),22.4 µM (active)
14,CCOc1ccc2nc(O)c(CN(Cc3cccs3)Cc3nnnn3C(C)(C)CC)cc2c1,35.5 µM (active)
15,CCCn1c(=N)c(C(=O)NCc2cccnc2)cc2c(=O)n3ccccc3nc21,inactive
16,O=C(CCCc1c[nH]c2ccccc12)Nc1ccc2ccccc2c1,inactive
17,Cc1ccc(C(=O)c2oc3ccccc3c2NC(=O)c2cc(-c3ccccc3O)[nH]n2)cc1,inactive
18,Cc1cc(/C=C(/C#N)c2nc3ccccc3[nH]2)c(C)n1-c1ccccc1C(=O)O,inactive
19,COc1ccc(CC(=O)NC2CCCc3ccccc32)cc1 (centres undefined),inactive
20,O=c1c(-c2nc3ccccc3s2)cccn1Cc1ccccc1,inactive
21,O=C1NC(Cc2ccc(O)cc2)c2nc3cc(F)c(F)cc3c(=O)n2-c2cc3ccccc3cc21 (centres undefined),35.5 µM (active)
22,O=C1N/C(=C/c2cccn2-c2ccc(F)cc2)C(=O)N1Cc1ccccc1,inactive
23,COc1cccc(/C=C/C(=O)c2ccc(NC3=NCCCS3)cc2)c1,39.8 µM (active)
24,Cc1cc(NC(=O)COC(=O)c2cccc(O)c2)no1,inactive
25,Cn1c(=O)n(C)c2cc(NC(=O)CCl)ccc21,28.2 µM (active)
26,CN(C)c1c2ccccc2nc2c(F)c(F)c(F)c(F)c12,inactive

row,Compound,Potency
1,Cc1ccccc1NC(=O)CN1C(=O)S/C(=C\c2ccc(-c3cc(C(=O)O)ccc3C)o2)C1=O,inactive
2,CN(C)CCN(C(=O)C1CCCCC1)c1nc2cc3c(cc2s1)OCCO3,inactive
3,O=C(Cc1cccs1)N1CCN(S(=O)(=O)c2ccc(Cl)c(C(F)(F)F)c2)CC1,inactive
4,CN1CCN(S(=O)(=O)c2ccc(Sc3nnnn3-c3ccccc3)c([N+](=O)[O-])c2)CC1,39.8 µM (active)
5,Cc1cccnc1Nc1nc(-c2ccccn2)cs1,0.794 µM (active)
6,CC1(C(=O)Nc2cccc3ccccc23)CC1(Br)Br (centres undefined),inactive
7,O=C1c2cccc3c([N+](=O)[O-])ccc(c23)C(=O)N1c1ccc(Cl)cn1,inactive
8,CCN(c1ccccc1)S(=O)(=O)c1ccc(Cl)c(C(=O)N2CCCC2)c1,inactive
9,COc1ccc(C(=O)/C=C/c2ccc(N(C)C)cc2)c(OC)c1,inactive
10,CN1CCN(C(=O)CN(C2CCCCC2)S(=O)(=O)c2ccccc2)CC1,inactive
11,CCN1C(=O)c2ccc(C(=O)Nc3cccc(C(=O)O)c3)cc2C1=O,inactive
12,CCCCNc1c(-c2ccc(OC)c(Sc3ccc(OC)cc3)c2)nc2cnccn12,inactive
13,CCCc1nc2ccc(C)cn2c1Cc1ccccc1,22.4 µM (active)
14,CC(=O)Nc1ccc(S(=O)(=O)NC(C)C(=O)NCC(c2ccco2)N2CCCCC2)cc1 (centres undefined),inactive
15,Cc1cccc(N=C(S)N=Nc2c(O)n(CN3CCOCC3)c3ccccc23)c1C,6.31 µM (active)
16,Cc1cccc(-n2c(=O)c(C#N)cc3c(=O)n4ccccc4nc32)c1,inactive
17,Cc1cc(C)nc(-n2nc(C)c3c2NC(=O)CC3c2ccccc2OC(C)C)n1 (centres undefined),25.1 µM (active)
18,CNC(=O)c1cc2c(=O)n3cc(C)ccc3nc2n(C(C)C)c1=N,inactive
19,CC(C)Cn1c(SC(C)C(=O)NCC2CCCO2)nc2ccc(Cl)cc2c1=O (centres undefined),inactive
20,CCOc1cc(/C=N/NC(=O)C(C)Sc2ccccc2)ccc1O (centres undefined),inactive
21,CCN(CC)CCn1c(-c2ccccc2)cs/c1=N\c1ccccc1,15.8 µM (active)
22,CC(C)(C)N(CC#CCC(O)(c1ccccc1)c1ccccc1)CCO,inactive
23,CCCCN(C)CC(O)Cn1cc(/C=C/C(=O)c2ccc(OC)c(OC)c2)c2ccccc21 (centres undefined),inactive
24,CCCCn1nc(NC(=O)CC)c2cc3cc(OC)ccc3nc21,inactive
25,COc1ccccc1OCCCCN1CCCCC1,inactive
26,N#C/C(=C\c1c(N2CCOCC2)nc2ccccn2c1=O)C(=O)NC1CCS(=O)(=O)C1 (centres undefined),inactive
